Here are results for eight compounds from PubChem BioAssay (NCI).

This is part of a sample that, as a whole, favours compounds with a hit. Of some 83,000 tested, about 20% had one in any assay.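 Compound tested at a single concentration for 48 hours in 96-well plates; a percent growth value below 10 was scored as active.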 Unmarked numbers belong to inactive results. Activity calls are given as the source filed them.

Some test systems named below: DU-145 prostate; K-562 leukemia; MALME-3M melanoma; MDA-MB-231 breast; RXF 393 renal; SF-268 CNS; SF-295 CNS; SF-539 CNS; UACC-257 melanoma; M14 melanoma; HCT-15 colon; HT29 colon; SNB-75 CNS; SNB-19 CNS; U251 CNS; PC-3 prostate; SK-MEL-5 melanoma; UACC-62 melanoma; LOX IMVI melanoma; SK-MEL-28 melanoma.
Assay in all cases: NCI-60 one-dose screen, 48 h (100 = growth as untreated, 0 = no growth, -100 = all killed)
What all share (conditions): 10 µM unless noted

In the case of `NS(=O)(=O)c1ccccc1NC(=O)Nc1nc2ccccc2s1`, the growth was 106% in the test with DU-145 prostate; 97.5% in the test with K-562 leukemia; 91.9% in the test with MALME-3M melanoma; 97% in the test with MDA-MB-231 breast; 98.4% in the test on RXF 393 renal; 98.1% in the test with SF-268 CNS. The growth in the test on SF-295 CNS is 94.6%; with SF-539 CNS, 95.8%; in the test on UACC-257 melanoma it was 102%; with M14 melanoma, 93.5%; with HCT-15 colon, 100%; with HT29 colon, 98.2%. The growth with SNB-75 CNS was 86.9%; in the test on SNB-19 CNS it was 98%; in the test with U251 CNS, 99.1%; in the test with PC-3 prostate, 97.8%; in the test on SK-MEL-5 melanoma, 99.8%; in the test on UACC-62 melanoma it was 101%. The results for the growth with LOX IMVI melanoma and with SK-MEL-28 melanoma were 91.8% and 103%, respectively.

On to `CCCCCCCCCc1ccc(OCCOCCOCCOCCOCCOCCOCCOCCOCCO)cc1`, for which the growth with DU-145 prostate is 31.5%; in the test on K-562 leukemia, 10.5%; in the test on MALME-3M melanoma it was -10.2% (active); in the test with MDA-MB-231 breast, -38.1% (active); in the test on RXF 393 renal, 29%; with SF-268 CNS, 28.1%. For the same compound, the growth was 0.0887% (active) in the test on SF-295 CNS; 29% in the test with SF-539 CNS; -25.2% (active) in the test on UACC-257 melanoma; -11.3% (active) with M14 melanoma; 10.4% with HCT-15 colon; 15.2% with HT29 colon. In addition, the growth with SNB-75 CNS was 36.6%; in the test on SNB-19 CNS it was 28.6%; in the test with U251 CNS, 16.4%; in the test on PC-3 prostate it was 9.37% (active); in the test on SK-MEL-5 melanoma it was -77.3% (active); in the test on UACC-62 melanoma, 11.7%. Also, the figures for the growth with LOX IMVI melanoma and in the test with SK-MEL-28 melanoma were 7.91% (active) and 34.4%, respectively.

As for `CCC(C(=O)[C@@H](C)[C@@H](O)[C@H](C)[C@@H]1O[C@@H]([C@@H](CC)C(=O)ONC(=O)c2ccccc2)CC[C@@H]1C)[C@H]1O[C@]2(C=CC(=O)[C@]3(CC[C@@](C)([C@H]4CC[C@](O)(CC)[C@H](C)O4)O3)O2)[C@H](C)C[C@@H]1C` (some centres undefined), the growth with DU-145 prostate is -13% (active); with K-562 leukemia, -6.87% (active); in the test with MALME-3M melanoma, -24.7% (active); in the test on MDA-MB-231 breast, -53.2% (active); in the test with RXF 393 renal it was -6.41% (active); with SF-268 CNS, 28.4%. Moreover, the growth is 1.07% (active) in the test on SF-295 CNS; -62.8% (active) in the test on SF-539 CNS; 32% in the test on UACC-257 melanoma; 21.1% in the test with M14 melanoma; 13.7% with HCT-15 colon; 20.6% in the test with HT29 colon. Moreover, the growth in the test on SNB-75 CNS was 27.6%; with SNB-19 CNS, 21.1%; with U251 CNS, -19% (active); in the test with PC-3 prostate it was 8.93% (active); in the test with SK-MEL-5 melanoma, -73.9% (active); in the test with UACC-62 melanoma, -24.5% (active). The growth in the test on LOX IMVI melanoma was 4.55% (active); in the test with SK-MEL-28 melanoma, 20.6%.

In the case of `O=C(NCCNc1nccc(Nc2ccc(S(=O)(=O)Nc3ccccn3)cc2)n1)c1cccc([N+](=O)[O-])c1`, the growth in the test on DU-145 prostate was 109%; in the test on K-562 leukemia, 92.9%; in the test on MALME-3M melanoma, 108%; with MDA-MB-231 breast it was 118%; in the test with RXF 393 renal it was 108%; in the test with SF-268 CNS, 104%. The growth with SF-295 CNS was 103%; with SF-539 CNS it was 102%; in the test with UACC-257 melanoma, 95.3%; in the test on M14 melanoma, 101%; in the test on HCT-15 colon, 105%; in the test with HT29 colon, 90.6%. The growth in the test on SNB-75 CNS was 93.5%; with SNB-19 CNS, 112%; in the test on U251 CNS it was 97.6%; in the test on PC-3 prostate, 94.2%; in the test on SK-MEL-5 melanoma, 103%; with UACC-62 melanoma, 100%. The growth in the test on LOX IMVI melanoma is 101%; in the test with SK-MEL-28 melanoma it was 107%.

Turning to `COc1ccccc1NC(=O)N=Nc1c(O)[nH]c2ccccc12`, the growth was 102% in the test on DU-145 prostate; 91.2% in the test on K-562 leukemia; 95.8% in the test with MALME-3M melanoma; 82.7% in the test with MDA-MB-231 breast; 100% in the test with RXF 393 renal; 99.1% with SF-268 CNS. The growth in the test with SF-295 CNS was 94.1%; in the test with SF-539 CNS it was 98.3%; in the test with UACC-257 melanoma it was 89%; in the test on M14 melanoma, 95.1%; in the test with HCT-15 colon it was 94.4%; with HT29 colon it was 105%. Moreover, the growth is 82.7% in the test on SNB-75 CNS; 89.7% with SNB-19 CNS; 97.3% in the test on U251 CNS; 89.7% in the test on PC-3 prostate; 94.1% with SK-MEL-5 melanoma; 98.2% with LOX IMVI melanoma. Also, the growth with SK-MEL-28 melanoma is 104%.

Regarding `CCCCNCCCCCNc1cc(OC)cc2cccnc12`, the growth is 120% in the test on DU-145 prostate; 76.8% in the test with K-562 leukemia; 80.8% in the test with MALME-3M melanoma; 87.3% in the test with MDA-MB-231 breast; 87.7% in the test with RXF 393 renal; 95% in the test on SF-268 CNS. In addition, the growth in the test on SF-295 CNS was 96.1%; in the test on SF-539 CNS, 92.8%; in the test on UACC-257 melanoma, 93.1%; with M14 melanoma, 97.1%; with HCT-15 colon, 88.2%; with HT29 colon, 96%. Also, the growth in the test on SNB-75 CNS is 74.1%; in the test on SNB-19 CNS, 95.5%; with U251 CNS, 91.8%; in the test with PC-3 prostate, 77.8%; in the test with SK-MEL-5 melanoma it was 94.3%; with UACC-62 melanoma, 83.2%. The growth with LOX IMVI melanoma is 105%; with SK-MEL-28 melanoma, 98.8%.

Turning to `N=C(N)c1ccc(-c2ccc(-c3ccc(Cl)cc3Cl)s2)cc1`, the growth in the test with DU-145 prostate is -24.7% (active); in the test on K-562 leukemia it was -7.11% (active); in the test with MALME-3M melanoma, 73.9%; with MDA-MB-231 breast, -38% (active); in the test on RXF 393 renal, 87.3%; in the test on SF-268 CNS it was 42.4%. Also, the growth in the test with SF-295 CNS was -30.6% (active); with SF-539 CNS, -28.9% (active); in the test on UACC-257 melanoma, 88%; with M14 melanoma, 41.5%; in the test on HCT-15 colon, -70.6% (active); in the test on HT29 colon, 3.85% (active). For the same compound, the growth was 88.5% in the test with SNB-75 CNS; 10.9% with SNB-19 CNS; -45.4% (active) with U251 CNS; 0.127% (active) in the test with PC-3 prostate; 89.3% in the test on SK-MEL-5 melanoma; 74.8% with UACC-62 melanoma. For the same compound, the growth in the test with LOX IMVI melanoma is -89.3% (active); in the test on SK-MEL-28 melanoma it was 105%.

With `CCOc1ccc(NC(=O)CSc2oc(-c3ccccc3)nc2S(=O)(=O)c2ccc(C)cc2)cc1`, the growth in the test with DU-145 prostate was 67.3%; in the test on K-562 leukemia, 53%; in the test with MALME-3M melanoma, 81%; with MDA-MB-231 breast, 32.2%; in the test with RXF 393 renal, 62.1%; in the test with SF-268 CNS it was 54.1%. Besides, the growth in the test on SF-295 CNS is 48.1%; with SF-539 CNS, 17.8%; in the test on UACC-257 melanoma, 72%; with M14 melanoma it was 71%; in the test on HCT-15 colon, 63.8%; in the test with HT29 colon, 50.9%. Also, the growth with SNB-75 CNS is 45.3%; with SNB-19 CNS it was 70.7%; with U251 CNS, 41.2%; in the test with PC-3 prostate it was 62.3%; with SK-MEL-5 melanoma, 81.2%; in the test with UACC-62 melanoma it was 66.2%. Further, the growth in the test with LOX IMVI melanoma was 54.1%; with SK-MEL-28 melanoma, 79.3%.
